# AmpC inh no detg = AmpC beta-lactamase inhibition without detergent | 0.52% of 330,000 active | Potency, µM (series often up to 57.1 µM), without a hit: top-dose activity change, negative = inhibition, hits mostly inhibitors | AmpC nitrocefin hydrolysis, absorbance 480 nm, 0.0001% Triton | P00811;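 further: potency means the concentration at half of the fitted maximal effect; plate controls were no compound for no effect and no enzyme for full effect; nearly all actives have a fitted effect of over 20% in size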
# Target sequence (P00811 whole entry, looked up): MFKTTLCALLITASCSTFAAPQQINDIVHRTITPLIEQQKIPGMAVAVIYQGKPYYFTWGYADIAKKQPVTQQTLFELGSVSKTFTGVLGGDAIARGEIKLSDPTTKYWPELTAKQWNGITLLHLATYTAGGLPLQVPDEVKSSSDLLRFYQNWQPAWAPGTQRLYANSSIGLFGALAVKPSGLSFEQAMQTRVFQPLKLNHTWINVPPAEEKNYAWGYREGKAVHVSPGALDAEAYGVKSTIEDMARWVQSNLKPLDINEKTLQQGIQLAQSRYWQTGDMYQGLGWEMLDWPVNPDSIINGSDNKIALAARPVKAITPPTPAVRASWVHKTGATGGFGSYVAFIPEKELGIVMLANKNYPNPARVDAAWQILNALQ
#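 AmpC (5.3 nM in the dispensed reagent) in 20 mM phosphate pH 7.0 with 0.01% (detergent screen) or 0.0001% Triton X-100 was preincubated with compounds for 15 min at room temperature. Nitrocefin was then added from an 800 uM solution, and hydrolysis was followed at 480 nm.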
# SARS PLpro yeast = blocks SARS-CoV papain-like protease in a yeast assay | Potency, µM (highest dose often 32.9 µM), without a hit: at the top dose activity, positive = growth rescue, usual class: activators | S. cerevisiae expressing SARS-CoV PLpro, growth rescue | 0.19% of 330,000 active; calls by dose curve; further: potency means the concentration at half of the fitted maximal effect; 0% is about no effect; nearly all actives have a fitted effect of over 55% in size
# AmpC inh detg = AmpC beta-lactamase inhibition with detergent present. Potency, µM (top dose mostly 114 µM), for the others: at the top dose activity change, negative = inhibition, most hits filed as inhibitors. AmpC hydrolysis of nitrocefin, absorbance 480 nm, 0.01% Triton. P00811. 0.041% of 370,000 active;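 further: potency means the concentration at half of the fitted maximal effect; 0% = no-compound wells and -100% = no-enzyme wells; nearly all actives have a fitted effect of over 25% in size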
#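 20 mM phosphate pH 7.0 + 0.01% (detergent screen) or 0.0001% Triton X-100; 5.3 nM AmpC reagent; cpd preinc 15 min RT; nitrocefin (800 uM stock) to start; A480 q20 s × 4 min; Activity was normalised to no-enzyme and no-compound control wells.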
# AMA1-RON2 inh = AMA1-RON2 (P. falciparum) interaction inhibition. AlphaScreen AMA1-biotinylated RON2 peptide binding. Potency, µM (titrated, usually from 58.2 µM), for the others: at the highest dose activity change, negative = inhibition, hits mostly inhibitors. 0.2% of 360,000 active. AID 720542;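 further: potency means the concentration at half of the fitted maximal effect; 0% = vehicle wells and -100% = peptide control; nearly all actives have a fitted effect of over 45% in size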
#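 AMA1 (3D7) with his tag at 25 nM final met compounds first, then biotinylated RON2 peptide at 25 nM; detection used donor plus acceptor beads, 10 µg/mL apiece, read by AlphaScreen after 30 min at room temperature.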
# Shiga toxin inh = blocks Shiga toxin action in Vero cells | Vero cells, Shiga toxin protein synthesis inhibition reporter | inhibition, % at 38.7 µM | 9.2% of 290,000 active | AID 2315; in the data active means inhibition mostly above about 28%, no sharp cut-off; inactive means mostly below about 43%; further: 0% is about no effect
# CHX counter = counter-screen for Shiga toxin inhibitors: cycloheximide protein synthesis inhibition; cell reporter, cycloheximide protein synthesis inhibition counterscreen; max response, %; 12% of 300,000 active; in the data active means max response mostly above about 13%, no sharp cut-off; inactive means mostly below about 14%; further: read at 38.3 µM for the half of the compounds with a filed dose; 0% is about no effect
# * hit, by the source's call; ? = inconclusive; · = not tested or not shown; [ ] = dose if it differs, or a comment. Only a selection was taken, and hits are over-represented in it overall. Unless noted, the call rests on the fitted dose curve; in most records, active means well fitted curve in the direction sought with a large enough effect; inconclusive means small, poorly fitted or top-dose-only effect, or another doubt; inactive means no such curve, though single readings can be large; an effect the other way counts as inactive or inconclusive.
SMILES,AmpC inh no detg,SARS PLpro yeast,AmpC inh detg,AMA1-RON2 inh,Shiga toxin inh,CHX counter
Cc1[nH]cnc1CSCc1ccc(Cl)cc1,-35.1%,-5.0%,-10.1%,-3.6%,73.1*,22.8*
CCOc1ccc(S(=O)(=O)NCCC(=O)N2CC(C)CC(C)C2)cc1 (centres undefined),6.4%,-3.5%,0.0%,-12.3%,·,·
O=C(Nc1nc(-c2ccccn2)cs1)C1CC(=O)N(c2ccc3c(c2)OCCO3)C1 (centres undefined),-14.2%,0.2%,?,-18.3%,18.1,24.5*
COCC(C)n1c(C)cc(C(=O)CSc2ccc(NC(C)=O)cc2)c1C (centres undefined),7.6%,2.7%,-0.6%,-6.3%,52.5*,25.6*
CCCSc1nnc(NC(=O)c2ccco2)s1,-17.3%,-4.8%,-2.0%,-6.9%,108.8*,24.4*
CCc1ccc(OCC(=O)N2CCc3ccccc32)cc1,-33.6%,-6.0%,-1.6%,-8.1%,96.3*,34.5*
COc1ccc(CN2C(=O)NC(=O)/C(=C/c3cc(OC)c(OC)c(OC)c3)C2=O)cc1,-25.7%,-1.0%,0.9%,-0.9%,-17.4,-0.6
CCCC(=O)NNC(=O)CCC(=O)NCc1ccccc1,-31.9%,-6.4%,4.5%,37.3%,-18.8,2.1
CC(C)CC(CSc1ccc(Br)cc1)N1CCN(CC(C)C)CCC1=O (centres undefined),·,·,·,·,108.3*,79.7*
Cc1nn(-c2ccc(C(=O)OC(C)C)cc2)c(C)c1[N+](=O)[O-],-19.2%,-2.1%,-14.0%,?,61.9*,31.5*
CN(C(=O)C=Cc1ccco1)c1ccccc1,·,·,·,4.9%,·,·
O=C(COc1ccc2ccccc2c1)Nc1nc2ccccc2[nH]1,-23.8%,3.1%,-0.8%,-3.8%,29.1,-1.5
O=C(CCN1C(=O)C2(OCCO2)c2ccccc21)c1ccccc1,-15.1%,-2.7%,-9.0%,1.4%,1.3,0.9
CCOC(=O)c1oc2cc(C)cc(C)c2c1C,-16.3%,-0.5%,-0.8%,-3.4%,-0.9,-1.9
COc1ccc(C(=S)N2CCOCC2)cc1OS(=O)(=O)c1ccccc1[N+](=O)[O-],-11.6%,-2.9%,?,-28.4%,45.7,28.0*
COc1ccc(Cl)cc1NC(=O)NC1CCCCC1,-29.1%,-11.9%,?,?,-14.1,-3.3
CN(C)CCCNC(=S)Nc1ccc(Oc2ccccc2)cc1,1.1%,-1.1%,1.9%,-10.6%,67.2,26.2*
Cc1cc(C)c2c(N)c(C(=O)c3ccccc3Cl)sc2n1,-15.7%,-0.2%,-4.2%,17.8%,6.8,-2.1
O=S(=O)(c1cccc(-c2nn3c(-c4ccncc4)nnc3s2)c1)N1CCOCC1,-18.2%,7.7%,-4.7%,·,-21.0,-3.0
O=C(CN1CCCCCC1)N/N=C/c1ccc(Cl)c(Cl)c1,1.1%,27.2%,4.2%,5.3%[11.6 µM],29.5,28.9*
CCS(=O)(=O)C1=NN2C(=N)/C(=C\c3ccc(OCCOc4cccc(OC)c4)c(OC)c3)C(=O)N=C2S1,-25.6%,2.3%,10.4%,29.6%,41.7,13.1
CCn1c(SCC#N)nc2cc(S(=O)(=O)N3CCOCC3)ccc21,1.3%,5.4%,3.1%,0.0%,-8.4,2.8
O=C(/C=C/c1ccc(N2CCCCC2)c([N+](=O)[O-])c1)c1ccc(S(=O)(=O)N2CCCC2)cc1,-26.3%,-5.4%,-11.9%,-7.2%,-5.0,-2.2
C=CCNc1oc(-c2ccc(-c3ccccc3)cc2)nc1C#N,-18.6%,9.3%,·,·,·,·
COc1ccc(-c2cc(=O)oc3cc(OC(=O)C4CCCCC4)c(Cl)cc23)cc1,-42.0%,-22.5%,?,19.8%,5.3,-5.0
SMILES,AmpC inh no detg,SARS PLpro yeast,AmpC inh detg,AMA1-RON2 inh,Shiga toxin inh,CHX counter
O=C(Cc1ccccc1)Nc1ccc(N2CCCC2)cc1,-4.5%,2.2%,-13.6%,-13.9%,30.4,15.3
CC(C)C(c1nnnn1Cc1ccc2c(c1)OCO2)N1CCN(C)CC1 (centres undefined),-25.3%,-3.4%,-9.9%,0.2%,12.5,-3.0
Cc1cc(N/N=C/c2ccccc2)nc(N)n1,-5.9%,-1.0%,-1.5%,97.3%,49.8*,19.7*
O=C(Nc1ccccc1)N1CCC(C(=O)N2CCCC(C(F)(F)F)C2)CC1 (centres undefined),-6.8%,0.3%,?,-15.8%,26.0,-3.2
O=C(CNC(=O)c1ccc2c(c1)OCO2)NCc1cccs1,-2.6%,-1.7%,·,9.4%,·,·
CCOC(=O)c1c(NC(=O)CN2CCN(C)CC2)sc(C(=O)Nc2ccccc2)c1C,221.6%,-0.6%,-5.8%,17.5%,18.2,28.2*
CCOC(=O)[C@@H](CCc1ccccc1)N[C@H](C)C(=O)N1[C@H](C(=O)O)C[C@@H]2CCC[C@@H]21,9.5%,1.4%,-7.5%,0.1%,-0.9,-2.6
N#Cc1c(NC(=O)CSc2ncnc3sccc23)oc(-c2ccco2)c1-c1ccco1,1.78µM*,-0.1%,-8.4%,5.1%,-18.5,-3.3
COC(=O)c1ccccc1CSc1nsc(/C=C/N(C)C)c1C#N,28.2µM*,1.8%,-1.4%,-0.5%,-9.7,-5.8
COc1ccc(-c2nn(-c3ccccc3)cc2CO)cc1,-17.4%,-6.6%,1.6%,-1.5%,163.9*,61.2*
COc1ccc2oc(-c3ccc(C)c(NC(=O)c4ccc(N5CCOCC5)c([N+](=O)[O-])c4)c3)nc2c1,3.1%,2.9%,-6.3%,0.2%,134.0*,58.9*
Cc1ccccc1Cn1cc(NC(=O)c2nc3ncccn3n2)cn1,-20.7%,2.5%,0.6%,4.7%,53.2,23.2
CN(C)c1ccc(N=Nc2nc3ccccc3n2C)cc1,-11.6%,-13.9%,-5.2%,3.98µM*,-12.5,-9.1
CCOc1ccc(/C=N/NC(=O)c2[nH]ncc2Br)c(O)c1,-29.3%,-2.2%,2.0%,37.0%,49.3*,34.8*
COc1ccc(-c2ccc(-c3cc(=O)oc4cc(OC)c(OC)c(OC)c34)cc2)cc1OC,64.8%,-2.9%,·,-6.0%,25.6,17.7
[N-]=[N+]=NCCN1CCN(Cc2ccccc2)CCC1=O,-20.3%,8.0%,-3.0%,9.9%,16.1,-3.6
O=C(Nc1ccccc1C(F)(F)F)N1CCCC(O)C1 (centres undefined),-9.9%,1.3%,-13.4%,1.2%,-9.9,-2.8
O=C(Nc1ccc2ccccc2c1)c1ccccc1F,-19.3%,8.8%,-8.1%,12.5%,68.1,24.0*
O=C(CSc1nc2ccsc2c(=O)n1Cc1ccc(C(=O)O)cc1)NCc1ccco1,-14.3%,20.1%,?,3.1%,-14.5,-5.0
CCCN1CCC(=O)N([C@H](CSc2ccc(C)cc2)CC(C)C)CC1,147.3%,1.2%,-8.2%,-3.8%,61.7*,70.7*
C/C(=N\NC(=O)c1c[nH]c2ccccc12)c1ccccn1,-25.2%,-2.1%,4.9%,-34.7%,146.9*,31.9*
COc1cccc(-c2noc(-c3ccoc3C)n2)c1,-25.6%,-2.3%,-0.3%,14.0%,122.8*,38.5*
C(=N\NC1=Nc2cccc3cccc1c23)/c1cccnc1,-14.2%[11.4 µM],-2.6%,?,-13.6%,72.2*,40.0*

# Compound activity (PubChem)
